Among all 310,000 compounds or so, about 3,800 (1.2%) were called active.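 The calls were made as follows: active = ratio B-score over 3 SD below the library mean, with starting fluorescence within 5 SD of its mean; inactive = the rest, inconclusive results apart.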 Many of the other results were omitted from the sample, so actives are more common in it than they were.

For the assay, the target named is Potassium channel subfamily K member 9 (Homo sapiens) (UniProt Q9NPC2). In words: blockers of human TASK-3 (KCNK9) channel – HEK293 cells, thallium flux, primary screen (AID 488922).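 As to B-score: negative B-score means less thallium flux so channel inhibition.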 Conditions: HEK293 KCNK9, FluxOR thallium flux fluorescence, at 10 µM; active compounds read low.
Potassium channel subfamily K member 9 (Homo sapiens), sequence (Q9NPC2 whole entry, looked up): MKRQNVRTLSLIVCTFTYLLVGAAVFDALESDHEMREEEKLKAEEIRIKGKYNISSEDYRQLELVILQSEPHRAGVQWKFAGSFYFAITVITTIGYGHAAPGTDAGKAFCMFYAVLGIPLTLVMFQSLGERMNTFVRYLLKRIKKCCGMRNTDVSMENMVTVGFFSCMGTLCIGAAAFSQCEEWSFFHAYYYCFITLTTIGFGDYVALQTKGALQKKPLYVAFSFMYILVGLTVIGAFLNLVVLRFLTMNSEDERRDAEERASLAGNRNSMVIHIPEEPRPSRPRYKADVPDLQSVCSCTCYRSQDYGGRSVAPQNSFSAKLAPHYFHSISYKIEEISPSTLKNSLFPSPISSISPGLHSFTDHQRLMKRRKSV
In the case of `CCCCCCCCCCCCn1ccc(=N)cc1`, the B-score was -10.8 (active).
With `Cc1ccc(-c2nc3ccccc3c(=O)n2-c2ccc(Br)cn2)cc1`, the B-score entry is “inactive”.
The result for `CC(C)(C)c1ccc(CN2C(=O)CN=C(c3ccccc3)c3ccccc32)cc1` reads -12.7 (active).
For the compound `COC(=O)C1=C(c2cc3ccccc3s2)C[C@@H]2CC[C@H]1N2C(=O)NC(C)C`, the B-score entry is “inactive”.
Take `CCOC(=O)c1c(C)c(C(=O)N2CCC3(CC2)OCCO3)c(C)n1CC`: the B-score entry was “inactive”.
On to `O=C(O)CCn1cc(C=C2C(=O)NC(=S)NC2=O)c(-c2cccc(Br)c2)n1`, for which the B-score result is “inactive”.
The result for `CC1=C2C(=O)C3C(CC=C4CC(OC5OC(O)C(O)C(O)C5CO)CCC43C)C2CCC12OC1CC(C)CNC1C2C` (stereo not given) reads “inactive”; that for `CCCCCCN=C(CC)c1c(O)n(CCCC)c(=O)[nH]c1=O`, -12.7 (active).
As to `CCC(=NCCCO)c1c(O)n(-c2ccc(OC)cc2)c(=O)[nH]c1=O`, the B-score entry was “inactive”.
`CCCCn1c(O)c(C(CC)=NCc2ccco2)c(=O)[nH]c1=O`: the B-score entry is “inactive”.
Consider `CCOP(=O)(OCC)C(NC(=O)c1ccc(OC)cc1)C(Cl)(Cl)Cl` (stereo not given), for which the B-score entry was “inactive”.
Consider `CCN1CCN(c2nc3c(c(=O)[nH]2)CCC3)CC1`, for which the B-score entry was “inactive”.
Regarding `COc1cc(Cn2c(N)c(C(=O)NCc3ccco3)c3nc4ccccc4nc32)cc(OC)c1OC`, the B-score entry is “inactive”.
Turning to `CCOP(=S)(OCC)C(O)CCCCCn1c(=O)c(F)cn(C2CCCO2)c1=O` (stereo not given), the B-score entry was “inactive”.
Then `CN(C)CC1CCCCC1OC(=O)c1ccc(Cl)c(Cl)c1` (stereo not given), with “inactive”; and `CCOC(=O)C1SC2(C(F)(F)C(F)F)CC1(O)c1c(c(OC)c3occc3c1OC)O2` (stereo not given), with -8.55 (active).
As for `C=CCN1C(=O)NC(=O)/C(=C/c2ccc(OCC(=O)Nc3ccc(C)cc3)cc2)C1=O`, the B-score result was “inactive”.
As for `CCN(CC)C(=O)Oc1ccc(NC(=O)N2CCOCC2)cc1`, the B-score entry was “inactive”.
Take `NC(=O)Nc1cccc(C(F)(F)F)c1`: the B-score entry is “inactive”.
Consider `O=C1CC(=O)N(Cc2ccccc2)C(=O)N1CCCCCCN1C(=O)CC(=O)N(Cc2ccccc2)C1=O`, for which the B-score result was “inactive”.

The values above are taken from PubChem BioAssay AID488922 (Johns Hopkins Ion Channel Center, 2010).
